Screening data (PubChem BioAssay)
The list is not random: actives were taken first. Their share in the collection is about 4.5%.
PfHsp90 set2 – growth inhibition of yeast expressing Plasmodium Hsp90 | S. cerevisiae expressing PfHsp90, BacTiter-Glo ATP, 48 h; yeast lacking PDR1 and PDR3 efflux regulators | inhibition, % at 9.4 µM | 310,000 compounds, 0.32% hits | AID 504621;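 active = every replicate shows inhibition above about 80%, whatever the replicate mean, limit read from the data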;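 note: 0% = DMSO neutral controls and 100% = 20 µM radicicol positive controls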
tim23-1 inh – growth inhibitors of tim23-1 mutant yeast; S. cerevisiae tim23-1 growth, BacTiter-Glo luminescence, 24 h; inhibition, % at 20 µM; 330,000 compounds, 1.3% hits; AID 463212;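 active = growth inhibition of the mutant yeast at or above 50%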;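 note: temperature-sensitive mutant grown at 25 °C; plate controls were DMSO-treated mutant yeast for no effect and medium wells lacking yeast for full effect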
SKKanGAS inh – blocks kanamycin growth of S. pyogenes SKKanGAS strain; BacTiter-Glo, 6 h; inhibition, % at 7.5 µM; 300,000 compounds, 1.3% hits; AID 1662;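 active = mean replicate score, as percent of positive control median, at least 50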;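 note: strain carries kanamycin resistance gene driven by streptokinase promoter and grows in 40 µg/ml kanamycin; loss of luminescence reflects streptokinase promoter inhibition or plain growth inhibition; 0% = median of DMSO wells and 100% = positive control at its reference dose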
NALP3 yeast inh – NALP3 inhibition in yeast; 330,000 compounds, 0.39% hits; Yeast reconstituted NLRP3/ASC/caspase-1, beta-gal luminescence, 24 h; AID 2825; inhibition, % at 10 µM;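 active = inhibition of 50% or more; inactive = inhibition below 50%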;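 note: plate controls were induced DMSO wells for no effect and uninduced yeast grown without galactose for full effect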
TIM10 inh – TIM10 yeast growth inhibition. inhibition, % at 10 µM. AID 463195. 330,000 compounds, 1.4% hits. S. cerevisiae TIM10 strain growth, BacTiter-Glo luminescence, 24 h;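 active = inhibition of 40% or more at the single tested concentration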;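 note: wild-type TIM10 isogenic control strain grown at permissive 25 °C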
tim10-1 inh – inhibits growth of tim10-1 mutant yeast | S. cerevisiae tim10-1 ts strain growth, BacTiter-Glo, 24 h | inhibition, % at 20 µM | 330,000 compounds, 2.2% hits | AID 463190;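 active = inhibition of at least 40%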;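 note: mutant grown at 25 °C; 0% = DMSO wells with yeast and 100% = wells holding no yeast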
tim10-1 conf – confirmation of tim10-1 mutant yeast growth inhibitors. shares compounds with tim10-1 inh. 7,400 compounds, 56% hits. inhibition, % at 20 µM. S. cerevisiae tim10-1 ts strain growth, BacTiter-Glo, 24 h;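 active = inhibition of yeast growth at or above a set limit in either of two repeat tests at 20 µM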;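 note: tim10-1 mutant grown at permissive 25 °C to find synthetic lethal compounds; 0% = DMSO yeast wells and 100% = medium wells without yeast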
* hit, by the source's call; . = not tested or not shown.

SMILES	PfHsp90 set2	tim23-1 inh	SKKanGAS inh	NALP3 yeast inh	TIM10 inh	tim10-1 inh	tim10-1 conf
CCn1c(-c2csc3c2CCC(C)C3)n[nH]c1=S (centres undefined)	6.1	45.2	-17.1	11.3	24.1	48.2*	14.2
O=C(CSCc1ccccc1Cl)NNC(=S)Nc1ccccc1	12.3	25.6	-8.6	23.5	27.8	49.3*	43.4*
Cc1ccccc1CC1(CO)CCCN(C(=O)c2cc(Cl)ccc2F)C1 (centres undefined)	-41.7	29.8	29.9	6.7	-5.1	41.9*	31.9*
CC1CCCCC1NC(=O)C1CCC(CNS(=O)(=O)c2ccccc2)CC1 (centres undefined)	-5.6	-2.1	2.3	7.4	-13.4	-2.1	.
CCC(=O)Oc1ccc(-c2nc(-c3cccnc3)no2)cc1	.	44.0	55.7*	12.0	37.6	46.7*	46.0*
O=C(Nc1ccccc1N1CCOCC1)c1ccc2ccccc2n1	.	25.6	5.0	19.0	15.3	40.9*	26.6
O=C(NC(=S)Nc1ncc(Br)cc1Br)c1cncc(Br)c1	6.1	36.5	-7.3	13.0	33.6	40.4*	22.0
O=C(NNC(=S)NCc1ccccc1)c1ccccc1OC(F)F	-31.1	21.7	-0.8	3.4	11.8	16.7	.
N#C/C(=C/c1ccc(O)c([N+](=O)[O-])c1)C(=O)Nc1ccccc1	-15.4	25.2	3.4	-0.1	24.2	40.4*	22.8
C=CCN1c2ccccc2C(=O)C(C)S1(=O)=O (centres undefined)	-11.7	25.9	.	.	1.3	-5.5	.
COc1ccc(CC(=O)OCC(=O)NC(=O)NC23CC4CC(CC(C4)C2)C3)cc1	7.2	35.8	6.4	15.9	29.7	40.4*	12.4
N/C(=N\OC(=O)c1ccc([N+](=O)[O-])cc1)c1cccnc1	5.2	36.5	16.8	5.0	22.6	40.2*	37.4*
CC1(C)Cc2ccccc2-c2nc3n(c(=O)c21)CCS3	-20.5	35.1	-11.7	2.1	-3.9	38.8	.
Cc1ccc(Nc2n[nH]c(C)c2[N+](=O)[O-])cc1	-41.4	-11.6	-8.5	39.9	-11.4	-14.3	.
CC(C)(C)N(Cc1ccccc1)C(=O)COC(=O)c1ccc(S(=O)(=O)N2CCOCC2)cc1	-46.6	36.3	.	7.1	12.4	19.6	.
Cc1occc1-c1nnc(SCC(=O)Nc2c(F)cccc2F)n1C	.	-2.6	2.4	5.3	2.9	-4.7	.
O=C(COC(=O)Cn1cnc2ccccc2c1=O)Nc1ccccc1OC(F)F	-1.9	15.2	.	3.1	0.2	7.8	.
Cc1ccc2[nH]c(C(=O)N3CCCC(Nc4ccc(F)cc4)C3)cc2c1 (centres undefined)	9.2	36.0	1.2	26.2	16.8	51.4*	2.7
Cc1cc2ncn(/N=C/c3ccc(-c4ccccc4)o3)c2cc1C	.	-10.1	31.1	-1.9	30.2	46.5*	16.7
O=C(NCc1ccc2c(c1)OCO2)NC12CC3CC(CC(C3)C1)C2	10.6	42.8	4.3	26.5	30.7	40.9*	29.8*
Cc1nc2c(-c3ccc(F)cc3)c(C)nn2c(N2CCOCC2)c1C	-2.6	34.1	-5.8	4.6	31.3	44.5*	26.5
CCOC(=O)c1cc(NC(=O)Nc2ccccc2OC)c(C)nc1C	-1.7	10.9	-6.1	6.4	20.2	41.1*	21.6
Cc1noc(C)c1C(=O)Nc1ccc(C#N)cc1	-4.2	8.3	-0.2	4.7	5.9	10.7	.
Nc1ccccc1Nc1c(F)c(F)nc(F)c1Cl	-13.3	0.0	8.9	-3.6	0.1	19.0	.
COc1ccc(OC)c(S(=O)(=O)N2CCCC(C(=O)NCc3ccco3)C2)c1 (centres undefined)	-14.2	-9.2	1.6	-0.1	-1.9	-0.8	.
Cc1cccc(C)c1NC(=O)CNC(=O)C(C)NC(C)c1ccccc1Br (centres undefined)	15.0	-7.5	.	-5.4	5.1	1.9	.
Cc1ccc(-c2csc(N3CCN(c4cc5c(cc4Cl)nc(C(C)N)n5CCCO)CC3)n2)cc1 (centres undefined)	-8.8	-6.1	4.0	19.1	3.2	-15.2	.
